Pol iota inh = DNA polymerase iota (human) inhibition | Q9UNA4 | Pol iota fluorescent replication assay, 10 min | Potency, µM (top dose mostly 115 µM), hits mostly inhibitors | 1% of 390,000 active | AID 588590
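Fluorescent replication assay read twice, at 0 min and 10 min after adding 50 nM (final) substrate. Enzyme (10 nM) and compounds were first incubated 15 min at room temperature; enzyme-free buffer wells were negative controls.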
Pol kappa inh = inhibitors of human DNA polymerase kappa. AID 588579. purified Pol kappa, fluorescent DNA synthesis assay, 10 min. Potency, µM (top dose mostly 107 µM), most hits filed as inhibitors. Q9UBT6. 0.53% of 400,000 active
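Inhibition of 10 nM Pol kappa is measured by a fluorescent read-out at 0 and 10 min following addition of 50 nM substrate (final), with a 15-min room-temperature compound preincubation.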
POLB inh = blocks human DNA polymerase beta activity; P06746; Pol beta primer extension/strand displacement, fluorescence kinetic; Potency, µM (series often up to 114 µM), hits mostly inhibitors; 1.3% of 340,000 active; AID 485314
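Human Pol beta at 10 nM; strand-displacement substrate 50 nM final. Compound exposure 15 min at room temperature before start, reaction 10 min at room temperature.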
Pol eta inh = DNA polymerase eta (human) inhibition; 1.2% of 390,000 active; recombinant Pol eta, fluorescent DNA replication assay; Potency, µM (titrated, usually from 114 µM), hits mostly inhibitors; AID 588591
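Fluorescent replication assay: 50 nM final substrate added after a 15 min room-temperature compound preincubation with 10 nM enzyme. Signal taken at 0 min and again at 10 min.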
PI5P4K alpha inh = PI5P4K alpha (human) kinase inhibition. P48426. PI5P4Kalpha enzyme, ADP-Glo luminescence, 60 min; active compounds read low. max response, %. 1.2% of 330,000 active. AID 652105; active = max response of -50% or lower; inconclusive = between -30% and -50%; inactive = -30% or higher; also: value at the top dose of about 77 µM
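Single end-point luminescence (ADP-Glo) quantified ADP from PI5P4Kalpha turnover; ATP 5 microM final, 1 h at RT, 0.1% CHAPS and 0.28 mM EGTA in HEPES pH 7.4.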
WRN helicase inh = blocks human WRN helicase; Q14191; WRN helicase unwinding, fluorescent forked duplex, kinetic; Potency, µM (doses to about 114 µM), most hits filed as inhibitors; 0.46% of 360,000 active; AID 651768; also: nearly all actives have a fitted effect of over 55% in size
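Enzyme (20 nM final) and test compound sit together 15 min at room temperature before substrate addition. Substrate is a single-forked duplex oligonucleotide (100 nM) labelled with fluorophore and quencher, with 2 mM ATP; helicase unwinding raises red fluorescence, read kinetically.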
Hits are given with their value; - = inactive; ? = inconclusive; . = not tested or not shown; ! = not active in a repeat; [ ] = dose if it differs, or a comment. Shown are actives, neighbours in structure and some others; about 2.8% of the full set was active somewhere. Unless noted, calls follow the shape of the dose curve; as a rule, active = well fitted curve in the direction sought with a large enough effect; inconclusive = small, poorly fitted or top-dose-only effect, or another doubt; inactive = no such curve, though single readings can be large; an effect the other way counts as inactive or inconclusive.

SMILES	Pol iota inh	Pol kappa inh	POLB inh	Pol eta inh	PI5P4K alpha inh	WRN helicase inh
COc1cc(/C=C2/SC(=S)N(c3c(C)n(C)n(-c4ccccc4)c3=O)C2=O)ccc1O	28µM	-	28µM	?	-	?
O=[N+]([O-])c1ccc(O)c(-c2nn[nH]n2)c1	?	-	-	-	-54	79µM
Oc1ccc(/C=N/NC(=S)N/N=C/c2ccc(O)cc2)cc1	?	-	-	-	-51.0	-
CC(C)CNC(=O)COC(=O)c1c2c(nc3ccccc13)/C(=C\c1cccs1)CC2	?	-	.	?	-	-
O=C(NCc1ccccn1)C1(C(F)(F)F)C/C(=C\CCO)CCCO1 (centres undefined)	-	-	.	-	-	-
Cc1nnc(NS(=O)(=O)c2ccc(N)cc2)s1	-	-	-	-	-	.
O=[N+]([O-])c1ccc(S(=O)(=O)N2CCN=C2SCc2ccc(F)cc2)cc1	-	-	-	-	-	-
CCN(CC(=O)Nc1cc(Cl)ccc1C)C(=O)c1cc([N+](=O)[O-])ccc1N1CCOCC1	-	-	.	-	-	-
Cn1cc(/C=C/c2ccnc3ccccc23)c2ccccc21	-	-	.	.	.	.
Cc1ccccc1NC(=O)Cn1nnc(C(=O)NCCc2ccccc2)c1N	-	-	14µM	-	.	.
NC(=O)[C@@H]1CCNc2c(I)cc([N+](=O)[O-])cc2C(=O)N[C@@H](CCC(=O)O)C(=O)N[C@@H](CO)C(=O)N1	?	?	-	22.4µM	-	-
O=C(CSc1nnc(NC(=O)C2CC(=O)N(c3ccccc3)C2)s1)NCC1CCCO1 (centres undefined)	-	-	-	-	-	-
O=C(CSc1nccn1-c1ccccc1)Nc1nc2ccccc2s1	-	-	-	-	.	.
CC(C)(C)c1ccc(C(=O)N/C(=C\c2cccc([N+](=O)[O-])c2)C(=O)Nc2cccc(C(=O)O)c2)cc1	-	-	?	22µM	-	?
O=C(CN1C(=O)C(=O)N(Cc2ccco2)C1=O)Nc1ccccc1	?	-	.	20µM	-	-
COc1cc(/C=C(\C#N)C(=O)N2CCc3ccccc32)ccc1O	-	-	-	-	-	-
CCNc1nc(C#N)nc(Nc2ccccc2)n1	-	-	.	.	.	.
CCOc1ccc(CN2C(=O)c3ccccc3Sc3ccc(C(=O)NC4CCC(C)CC4)cc32)cc1 (centres undefined)	-	-	-	-	.	.
CCOC(=O)CSc1nc2sc(C)c(C)c2c(=O)[nH]1	-	-	-	-	-	-
CCc1c(C)nc2cc(-c3cccc(Br)c3)[nH]n2c1=O	-	-	25µM	-	-	-
O=C(O)CCc1ccc(-c2ccc(Cl)cc2)n1CC(=O)O	?	-	?	50µM	.	-
C=C(C)C(=O)Nc1cccc(C2=NOC3(C2)C[C@@H](C(N)=O)N(C(=O)c2ccc(Cl)cc2)C3)c1 (some centres undefined)	35µM	35µM	8.9µM	4.5µM	?	45µM
CC(C)NC(=O)Nc1cccc2c1O[C@H](CN(C)S(C)(=O)=O)[C@@H](C)CN([C@H](C)CO)C2=O	-	-	.	-	-	-
COc1ccc(CNC(=O)Cc2c(C)c3c(cc(C)c4c(C)coc43)oc2=O)cc1OC	-	-	-	-	.	.
O=C(CCCN1C(=O)/C(=C\c2cccs2)SC1=S)NNC(=O)c1cccnc1	?	-	?	-	-	-
SMILES	Pol iota inh	Pol kappa inh	POLB inh	Pol eta inh	PI5P4K alpha inh	WRN helicase inh
O=C(CN1C(=O)/C(=C2/SC(=S)N(CCS(=O)(=O)O)C2=O)c2ccccc21)Nc1cccc(Br)c1	?	?	.	?	-57	?
CCCCOCC1CN(c2ccccc2)C(=O)CS1 (centres undefined)	-	-	?	20µM	?	-[11.6 µM]
Nc1ccc(O)c2c(=O)cc(-c3ccccc3Cl)oc12	-	-	22.4µM	-	-	-
CCCC(=O)N1CCC1(C)C(=O)NS(=O)(=O)c1ccc(C)cc1 (centres undefined)	.	.	.	.	-	-
Cc1cc(C)cc(NC(=O)C(C)N2Cc3ccccc3C2=O)c1 (centres undefined)	-	-	-	-	.	.
O=C(N/N=C/C(Br)=C/c1ccccc1)c1n[nH]c2c1CCC2	3.5µM	?	-	?	.	-
O=C1ON=C(c2ccccc2)/C1=C/c1ccccc1	-	-	-	-	-	-
O=S(=O)(/N=S1/CC=CCN1S(=O)(=O)c1ccccc1)c1ccccc1 (centres undefined)	-	-	-	-	?	45µM
COc1cc(/C=C2\CC/C(=C\c3cc(OC)c(OC)c(OC)c3)C2=O)cc(OC)c1OC	-	-	-	-	-	-
C/C=C(/C)C(=O)Nc1cccc(C2=NOC3(C2)C[C@H](C(N)=O)N(C(=O)c2ccc(Cl)cc2)C3)c1 (some centres undefined)	-	-	-	-	-	-
Oc1ccc(NCc2cccc(OCc3ccccc3)c2)cc1	?	-	-	-	-	-
O=C(/C=C1\NC2(CCCC2)Cc2ccccc21)C(=O)N/N=C/c1ccc(O)c(O)c1	?	-	2µM	11µM	?	?
O=C(O)C1CSC(c2ccco2)N1 (centres undefined)	?	18µM	8.9µM	10µM	-80	14µM
NC(=O)CN1CCN(C(=O)NC2CCCCC2)CC1	-	-	32µM	-	-	-
O=c1c2cc3c(cc2n(Cc2ccc(Cl)cc2)c(=O)n1Cc1nc(-c2ccccc2)no1)OCO3	89.1µM	?	-	-	.	.
CCc1ccc(/C=C(/C#N)C(N)=S)s1	-	-	-	-	-	-
O=C(O)c1cc2cccc(S(=O)(=O)N3CCCCC3)c2cc1O	-	-	-	-	-64	-
Cc1cc(C)c(NC(=O)CN(c2ccccc2)S(=O)(=O)N(C)C)c(C)c1	89µM	?	35µM	?	.	-
O=C(N/N=C1\CCCc2oc(C(=O)O)cc21)c1ccccc1	-	-	-	-	-	-
Cc1cc(=O)n2[nH]c(Nc3cccc(Cl)c3)nc2n1	-	-	.	-	-	-
Cc1ccc(NC(=O)c2cc(S(=O)(=O)N3CCCC3)cn2C)cc1C	-	-	-	-	-	-
COc1ccc(C(=O)CCC(=O)Nc2cc(Cl)c(O)c(Cl)c2)cc1	45µM	?	28µM	22µM	-77	-
O=C(NCc1cccs1)c1cc(-c2ccncc2)nc2ccc(Br)cc12	.	.	40µM	.	.	.
CC1=Nc2ccccc2/C1=C/c1nc(-c2ccc(C)s2)oc1O	-	-	-	-	-	-
Cc1ccc2nc(N3C(=O)C(O)=C(C(=O)c4ccco4)C3c3ccc(C)o3)sc2c1 (centres undefined)	?	-	?	?	-52	?
SMILES	Pol iota inh	Pol kappa inh	POLB inh	Pol eta inh	PI5P4K alpha inh	WRN helicase inh
Cc1[nH]n(-c2ccccc2)c(=S)c1C=Nc1ccc([N+](=O)[O-])cc1	-	-	-	-	-79.2	?
COc1ccc2cnnc(SCC(=O)Nc3ccc(C(=O)O)cc3)c2c1OC	-	-	-	?	-66	-
CCOC(=O)c1sc(NC(=O)C(C)C)c(C#N)c1C	?	-	-	-	-68	?
COc1ccc(S(=O)(=O)c2cn(C)c3cc(N4CCCCCC4)c(F)cc3c2=O)cc1	-	-	-	-	.	.
N#Cc1c(N)nc(N)nc1Nc1ccc(Br)cc1	-	-	-	-	-52	-
Cc1ccc(NC(=O)c2cc(-n3cnnc3)ccc2Cl)cc1	-	-	-	-	.	-

Screening results from PubChem BioAssay.
